High-throughput results (PubChem)
Lassa entry inh = Lassa virus entry inhibition | Lassa virus pseudotype entry inhibition, cell reporter | Potency, µM (doses to about 37.9 µM), hits mostly inhibitors | 300,000 tested, 1.2% active; calls by dose curve; tested in HEK293 cells; further: nearly all actives have a fitted effect of over 50% in size
HCMV antiviral = blocks human cytomegalovirus replication. 410,000 tested, 4.5% active. activity change, negative = inhibition, % at 57.5 µM. HFF cells, HCMV-luciferase reporter, 72 h; stronger effect = lower value. AID 1259415; in the data active means activity change below about -60%; inconclusive means no clear call, values can overlap the other calls; inactive means above about -39%
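Screen run at 2 compound doses on HFFs infected with reporter HCMV, MOI 1 PFU/cell. Luciferase activity from cell lysates at 72 h post infection gave inhibition relative to buffer-only and Salinomycin wells.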
Vaccinia mCherry = vaccinia inhibition (mCherry reporter). Potency, µM (top dose mostly 36.5 µM), usual class: inhibitors. Vaccinia virus mCherry reporter infection, fluorescence. 310,000 tested, 0.63% active. AID 720579; calls by dose curve; tested in A549 cells; further: nearly all actives have a fitted effect of over 35% in size
VACV Venus inh = vaccinia inhibition (Venus reporter); Vaccinia virus Venus reporter expression, fluorescence; 330,000 tested, 0.46% active; Potency, µM (titrated, usually from 36.5 µM), usual class: inhibitors; calls by dose curve; tested in A549 cells; further: nearly all actives have a fitted effect of over 30% in size
Marburg entry inh = Marburg virus entry inhibition; Marburg virus pseudotyped entry inhibition, cell reporter; Potency, µM (highest dose often 37.8 µM), actives largely listed as inhibitors; 300,000 tested, 1.8% active; AID 540276; calls by dose curve; tested in HEK293 cells
FMDV antiviral = antivirals against foot and mouth disease virus; Potency, µM (highest dose often 57.9 µM), hits mostly inhibitors; 410,000 tested, 1.2% active; FMDV antiviral cell-based qHTS; AID 1159524; calls by dose curve; tested in HEK293T cells; further: read-out not given here; nearly all actives have a fitted effect of over 45% in size
Large screens that a line does not name were inactive; ! = not active in a repeat. A selection: hits, their analogues and other compounds. The true share with any hit is near 6.5%.

COc1cccc(CC(=O)n2nc(N)c3cc4ccc(OC)cc4nc32)c1	Vaccinia mCherry inconclusive (no result: Lassa entry inh, Marburg entry inh)
CCOc1ccccc1NS(=O)(=O)c1c(C)nc2sccn2c1=O	none (no result: Marburg entry inh)
Cc1cccc(C)c1NC(=O)Cn1nnc(C(=O)Nc2c(C)cccc2C)c1N	none
CCC(Oc1ccccc1F)C(=O)Nc1cc(-c2ccccc2)no1 (centres undefined)	Marburg entry inh inconclusive
COc1cc2c(c(O)c1OC)-c1c(cc(OC)c(OC)c1OC)C[C@@H](C)[C@@H](C)C2	HCMV antiviral -60.2, Vaccinia mCherry inconclusive (no result: Lassa entry inh, Marburg entry inh)
O=C(CSc1nnc(NC(=O)C2CCC2)s1)Nc1ccc(N2CCOCC2)cc1	HCMV antiviral -107.7 (no result: Vaccinia mCherry, VACV Venus inh)
O=C(CN1Cc2ccccc2OC(c2ccsc2)C1)N1CCN(Cc2ccc3c(c2)OCO3)CC1 (centres undefined)	none (no result: Lassa entry inh, HCMV antiviral, Marburg entry inh)
O=C(NNC(=O)C12CC3CC(CC(C3)C1)C2)c1ccccn1	Lassa entry inh 7.9µM, HCMV antiviral -107, Vaccinia mCherry 10µM, VACV Venus inh inconclusive, Marburg entry inh 10µM, FMDV antiviral inconclusive
C=CCNc1nc2c(c(=O)[nH]c(=O)n2C)n1CCCc1ccccc1	none (no result: Lassa entry inh, Vaccinia mCherry, VACV Venus inh, Marburg entry inh)
COC(=O)c1cc2n(n1)CCN(Cc1ccccc1F)C2=O	none
COC(=O)[C@@H]1CCCN1Cc1ccc2c(c1)CN(Cc1cc(OC)c3c(c1)OCO3)CCO2	none (no result: Lassa entry inh, HCMV antiviral, Marburg entry inh)
C[C@H](NC(=O)c1ncn2c1C(=O)N[C@@H](C)C2)C(=O)OC(C)(C)C	none (no result: Lassa entry inh, Marburg entry inh)
Cc1ccc(-c2nnc(Nc3cccc(Cl)c3)c3ccccc23)cc1S(=O)(=O)NCC1CCCO1 (centres undefined)	Lassa entry inh inconclusive, HCMV antiviral -65
COC(=O)[C@@H]1CCCN1Cc1ccc2c(c1)CN(Cc1ccccc1)CCO2	none (no result: Lassa entry inh, HCMV antiviral, Marburg entry inh)
COc1cccc(NC(=O)c2ccc3c(c2)N(CC(=O)N2CCOCC2)C(=O)C(C)(C)O3)c1	Lassa entry inh inconclusive
N#Cc1cccc(NC(=O)COC(=O)Cn2nc(-c3ccccc3)oc2=O)c1	HCMV antiviral -65 (no result: Lassa entry inh, Vaccinia mCherry, VACV Venus inh, Marburg entry inh)
COC(=O)[C@@H]1CCCN1C(=O)c1cc(NC(=O)c2ccccc2)cc2ncn(C3CCCC3)c12	none (no result: Lassa entry inh, HCMV antiviral, Marburg entry inh)
Cn1cc(Cl)c(C(=O)Nc2nc3ccccc3s2)n1	Lassa entry inh inconclusive, Marburg entry inh 8.2µM (no result: FMDV antiviral)
CCN(CC)C(=O)c1ccc2c3c(cccc13)C(=O)N(CCc1ccc(OC)c(OC)c1)C2=O	Lassa entry inh inconclusive, Vaccinia mCherry inconclusive, VACV Venus inh inconclusive, Marburg entry inh inconclusive, FMDV antiviral 31.6µM (no result: HCMV antiviral)
O=C1C(=O)c2ccccc2-c2ccccc21	HCMV antiviral -101, Vaccinia mCherry 2.8µM, VACV Venus inh 4.5µM, FMDV antiviral 5.6µM (no result: Lassa entry inh, Marburg entry inh)
N#Cc1ccccc1S(=O)(=O)N1CCN(CC(O)COc2ccccc2F)CC1 (centres undefined)	none
COc1ccccc1Nc1nn2c(=O)c3ccc(C(=O)NCc4cccs4)cc3nc2s1	Lassa entry inh inconclusive, HCMV antiviral -97.3, Vaccinia mCherry inconclusive, VACV Venus inh inconclusive, FMDV antiviral inconclusive (no result: Marburg entry inh)
CCOc1ccccc1NC(=O)Cn1nnc(C(=O)NCc2ccco2)c1N	HCMV antiviral -90, Vaccinia mCherry inconclusive, VACV Venus inh inconclusive, Marburg entry inh inconclusive
O=C(N/N=C\c1ccc(-c2ccc([N+](=O)[O-])cc2)o1)c1ccc2c(c1)OCO2	none
O=C1C(c2nnnn2-c2ccc(F)cc2)N(C2CC2)C(=O)N1c1ccccc1 (centres undefined)	none (no result: Lassa entry inh, Vaccinia mCherry, VACV Venus inh, Marburg entry inh, FMDV antiviral)
CCN(CC(=O)NCc1ccc(Cl)cc1)C(=O)c1ccc2cc(OC)ccc2c1	Lassa entry inh inconclusive, Marburg entry inh inconclusive
O=C(NNc1c([N+](=O)[O-])cc(C(F)(F)F)cc1[N+](=O)[O-])c1ccco1	FMDV antiviral 32µM (no result: Lassa entry inh, Vaccinia mCherry, VACV Venus inh, Marburg entry inh)
O=C(N/N=C/c1ccc([N+](=O)[O-])o1)c1ccc2c(c1)OCO2	HCMV antiviral -96.5 (no result: Lassa entry inh, Vaccinia mCherry, VACV Venus inh, Marburg entry inh)
COc1ccc2oc(=O)c(C(=O)N3CCN(C(=O)c4ccccc4)CC3)cc2c1	HCMV antiviral -95
CCCOc1ccc(C2NC(=S)NC(C)=C2C(=O)c2ccccc2)cc1OC (centres undefined)	HCMV antiviral inconclusive, Marburg entry inh 15µM (no result: Vaccinia mCherry, VACV Venus inh)
CCc1nc(SCc2ccc(Br)cc2)n[nH]1	Marburg entry inh inconclusive
CCCCCCCCCCCC(=O)NC(C(=O)OCC)C(O)c1cccc([N+](=O)[O-])c1 (centres undefined)	Lassa entry inh inconclusive, Marburg entry inh 11.2µM, FMDV antiviral inconclusive
CC(C)Oc1cccc(C(=O)Nc2ccc(Br)cc2F)c1	Lassa entry inh 2µM, VACV Venus inh inconclusive, Marburg entry inh inconclusive
O=[N+]([O-])c1cc(O)c2ncccc2c1	Lassa entry inh inconclusive, HCMV antiviral -97.3, Vaccinia mCherry 1µM, VACV Venus inh 1µM, Marburg entry inh inconclusive
CCC(C)C(=O)OC1CCC=C2C=CC(C)C(CCC3CC(O)CC(=O)O3)C21 (centres undefined)	HCMV antiviral -97.1
